The values that follow come from PubChem BioAssay (NCI).

Some test systems named below: SK-MEL-2 melanoma; EKVX NSCLC; SN12C renal; UO-31 renal; TK-10 renal; ACHN renal; CAKI-1 renal; A498 renal; CCRF-CEM leukemia; MOLT-4 leukemia; SR leukemia; RPMI-8226 leukemia; OVCAR-8 ovarian; OVCAR-5 ovarian; OVCAR-4 ovarian; SK-OV-3 ovarian; IGROV1 ovarian; OVCAR-3 ovarian; HS 578T breast; NCI/ADR-RES ovarian.
What all share (assay): NCI-60 one-dose screen, 48 h (100 = growth as untreated, 0 = no growth, -100 = all killed)
Holding throughout (conditions): 10 µM unless noted

About 83,000 compounds went through this panel and 20% of them were active in at least one assay; those are over-represented in the sample as a whole.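 Percent growth is the endpoint: 0 to 100 indicates growth inhibition (40 means 60% inhibition), 0 means no net growth, and negative values indicate cell death.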 Values without a mark were called inactive. Calls of active or inactive are those of the source. How the source made its calls: active means growth percent below 10; inactive means the rest.

For the compound `CN1CCN(CCOc2ccc(-c3cnc4c(-c5cccc(F)c5F)cnn4c3)cc2)CC1`, the growth with SK-MEL-2 melanoma was 99.9%; in the experiment with EKVX NSCLC, 78.6%; with SN12C renal, 90.3%; with UO-31 renal it was 80.8%; with TK-10 renal it was -64.2% (active); in the experiment on ACHN renal it was -22.7% (active). Further, the growth in the experiment with CAKI-1 renal is -8.23% (active); with A498 renal it was 95.4%; with CCRF-CEM leukemia, -13.3% (active); with MOLT-4 leukemia, 80.5%; in the experiment with SR leukemia, -1.72% (active); in the experiment with RPMI-8226 leukemia, -30.5% (active). Also, the growth with OVCAR-8 ovarian is 4.29% (active); with OVCAR-5 ovarian, 116%; in the experiment on OVCAR-4 ovarian, -49.8% (active); with SK-OV-3 ovarian it was 108%; with IGROV1 ovarian it was 81.7%; with OVCAR-3 ovarian it was -52.6% (active). Moreover, the growth was 103% in the experiment with HS 578T breast and 8.9% (active) in the experiment with NCI/ADR-RES ovarian.
With `C=C(c1ccc(OC)c(/C=C/C(=O)c2ccc3c(c2)OCO3)c1)c1cc(OC)c(OC)c(OC)c1`, the growth in the experiment with SK-MEL-2 melanoma was 32.1%; with EKVX NSCLC it was 23.4%; with SN12C renal, 8.55% (active); in the experiment on UO-31 renal, 23.4%; in the experiment on TK-10 renal, 23%; in the experiment on ACHN renal, -26.5% (active). Moreover, the growth in the experiment with CAKI-1 renal is 11.6%; in the experiment on A498 renal it was 17.7%; with CCRF-CEM leukemia, 13.3%; in the experiment on MOLT-4 leukemia, 11.1%; in the experiment with SR leukemia it was 6.41% (active); in the experiment with RPMI-8226 leukemia, 11.7%. For the same compound, the growth in the experiment on OVCAR-8 ovarian is 6.09% (active); with OVCAR-5 ovarian it was 36.6%; in the experiment with OVCAR-4 ovarian, 38.9%; with SK-OV-3 ovarian, 27.4%; in the experiment on IGROV1 ovarian, 35.2%; in the experiment with OVCAR-3 ovarian it was 1.16% (active). Also, the growth with HS 578T breast was 40.8%; in the experiment on NCI/ADR-RES ovarian, 5.57% (active).
Turning to `COc1cccc(/C=C/C(=O)c2cccc(Nc3nc(Nc4ccccc4)nc(Nc4ccccc4)n3)c2)c1`, the growth in the experiment with SK-MEL-2 melanoma was 57.9%; with EKVX NSCLC, 78.6%; in the experiment on SN12C renal, 106%; in the experiment with UO-31 renal it was 56.9%; with TK-10 renal, 77.5%; with ACHN renal, 86%. Moreover, the growth in the experiment on CAKI-1 renal was 84.4%; with A498 renal, 94.7%; with CCRF-CEM leukemia, 43.8%; in the experiment with MOLT-4 leukemia it was 58.8%; with SR leukemia, 42.4%; in the experiment on RPMI-8226 leukemia, -55.2% (active). For the same compound, the growth in the experiment on OVCAR-8 ovarian is 77.7%; in the experiment with OVCAR-5 ovarian, 89%; with OVCAR-4 ovarian it was 84.1%; in the experiment with SK-OV-3 ovarian it was 101%; with IGROV1 ovarian it was 77.5%; with OVCAR-3 ovarian it was 76.6%. Besides, the growth in the experiment with HS 578T breast is 81.5%; with NCI/ADR-RES ovarian, 83.4%.
Take `CN(CCC(=O)c1ccccc1)CCC(=O)c1ccccc1`: the growth in the experiment with SK-MEL-2 melanoma is 91%; in the experiment on EKVX NSCLC it was 103%; in the experiment on SN12C renal it was 82.5%; in the experiment on UO-31 renal, 77.1%; in the experiment with TK-10 renal, 88.8%; in the experiment on ACHN renal, 107%. The growth in the experiment with CAKI-1 renal was 90.7%; with A498 renal it was 78.9%; in the experiment on CCRF-CEM leukemia it was 80.6%; in the experiment on MOLT-4 leukemia, 94.5%; with SR leukemia, 49.9%; in the experiment with RPMI-8226 leukemia, 50.8%. The growth is 93.2% in the experiment on OVCAR-8 ovarian; 95.5% in the experiment with OVCAR-5 ovarian; 103% in the experiment on OVCAR-4 ovarian; 99.8% in the experiment with SK-OV-3 ovarian; 95.3% in the experiment on IGROV1 ovarian; 113% with OVCAR-3 ovarian. The growth in the experiment with HS 578T breast is 100%; in the experiment on NCI/ADR-RES ovarian it was 86.5%.
Regarding `CC1(C)CC[C@]2(C(=O)N[C@H](CO)Cc3ccccc3)CC[C@]3(C)C(=CC[C@@H]4[C@@]5(C)CCCNC(C)(C)[C@@H]5CC[C@]43C)[C@@H]2C1`, the growth is 107% in the experiment on SK-MEL-2 melanoma; 90.9% in the experiment on EKVX NSCLC; 78.6% in the experiment with SN12C renal; 66.5% in the experiment on UO-31 renal; 95.5% in the experiment on TK-10 renal; 101% in the experiment on ACHN renal. The growth in the experiment with CAKI-1 renal was 77.3%; in the experiment on A498 renal, 85.1%; in the experiment on CCRF-CEM leukemia it was 41.8%; in the experiment on MOLT-4 leukemia it was 35.1%; in the experiment on SR leukemia, -5.95% (active); in the experiment with RPMI-8226 leukemia, 36%. Besides, the growth is 97% with OVCAR-8 ovarian; 101% in the experiment on OVCAR-5 ovarian; 87.7% with OVCAR-4 ovarian; 100% in the experiment with SK-OV-3 ovarian; 65.1% with IGROV1 ovarian; 97.3% in the experiment on OVCAR-3 ovarian. In addition, the growth in the experiment on HS 578T breast and with NCI/ADR-RES ovarian was 85.6% in each case.
As for `Cc1cn(-c2cc(NC(=O)c3cncc(C#Cc4c(N)ncc5ccc(F)cc45)c3)cc(C(F)(F)F)c2)cn1`, the growth is 11.4% in the experiment with SK-MEL-2 melanoma; 73.4% with EKVX NSCLC; 54.5% in the experiment on SN12C renal; 27.4% with UO-31 renal; 84.3% with TK-10 renal; 60.6% in the experiment with ACHN renal. Further, the growth was 72.1% in the experiment with CAKI-1 renal; 84% in the experiment with A498 renal; 39.6% with CCRF-CEM leukemia; 35.6% with MOLT-4 leukemia; 51.4% in the experiment on SR leukemia; 55.1% with RPMI-8226 leukemia. The growth with OVCAR-8 ovarian is 65.2%; with OVCAR-5 ovarian it was 46.2%; in the experiment on OVCAR-4 ovarian, 79.6%; in the experiment with SK-OV-3 ovarian, 87.6%; in the experiment on IGROV1 ovarian, 32.9%; in the experiment on OVCAR-3 ovarian it was 84.5%. Also, the growth in the experiment with HS 578T breast is 54.6%; in the experiment on NCI/ADR-RES ovarian it was 79.1%.
As for `COc1cc(OC)c(/C=C/C(=O)c2c(O)cc(OC)c(C3CCN(C)CC3)c2OC)c(OC)c1`, the growth in the experiment on SK-MEL-2 melanoma is -57.8% (active); with EKVX NSCLC, 22.9%; in the experiment with SN12C renal it was 4.89% (active); with UO-31 renal it was -76.2% (active); with TK-10 renal, -82.5% (active); in the experiment on ACHN renal it was -98.3% (active). Also, the growth was -62.8% (active) with CAKI-1 renal; 17.8% in the experiment with A498 renal; -19.3% (active) in the experiment on CCRF-CEM leukemia; -34.4% (active) in the experiment on MOLT-4 leukemia; -22.2% (active) in the experiment on SR leukemia; -45.3% (active) in the experiment with RPMI-8226 leukemia. Also, the growth in the experiment with OVCAR-8 ovarian is 1.17% (active); in the experiment on OVCAR-5 ovarian, -29.8% (active); with OVCAR-4 ovarian, 19.3%; in the experiment with SK-OV-3 ovarian, -79.7% (active); in the experiment with IGROV1 ovarian, 29.1%; in the experiment with OVCAR-3 ovarian, -51.1% (active). The growth is -46.2% (active) in the experiment with HS 578T breast and -19.3% (active) with NCI/ADR-RES ovarian.
